# Measured values: paper PMC7819943, “Rice protein-binding microarrays: a tool to detect cis-acting elements near promoter regions in rice”
# The full ranking holds about 68,000 sequences; the median of “fluorescence intensity (a.u.)” is about 9,100, and the highest 2% start at about 16,000. Only a selection was taken, and the highest values are over-represented in it overall.
# Biological target: OsWRKY34 (Oryza sativa, UniProt Q0JBA9 1-250)
# Assay: protein-binding microarray (RPBM); PBS, 2% BSA, 51.3 ng/ul salmon testes DNA, 50 uM zinc acetate, 200 nM TF, 25 C, 1 h; high values mean tight binding
# Details: protein: recombinant; tags: N-terminal polyhistidine and DsRed monomer fusion (pET32a); label: CyDye5-dUTP incorporated in the synthesized complementary strand; 3' TTTTT single-stranded linker to array surface; dsDNA, one strand shown
# Method in brief: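 In PBS with 2% BSA, salmon testes DNA and 50 µM zinc acetate, 200 nM protein was incubated on a custom Agilent array at 25 °C for 1 h and then washed off. The array had been made double-stranded by primer extension with Cy5-dUTP and blocked with 2% BSA. The proteins were transcription factors fused N-terminally to polyhistidine and DsRed, expressed in E. coli BL21-CodonPlus and purified on Ni–NTA. The binding signal is per-feature fluorescence intensity (arbitrary units) from an Axon 4000B scanner.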
# Chain of OsWRKY34 (Q0JBA9 entry or part of it): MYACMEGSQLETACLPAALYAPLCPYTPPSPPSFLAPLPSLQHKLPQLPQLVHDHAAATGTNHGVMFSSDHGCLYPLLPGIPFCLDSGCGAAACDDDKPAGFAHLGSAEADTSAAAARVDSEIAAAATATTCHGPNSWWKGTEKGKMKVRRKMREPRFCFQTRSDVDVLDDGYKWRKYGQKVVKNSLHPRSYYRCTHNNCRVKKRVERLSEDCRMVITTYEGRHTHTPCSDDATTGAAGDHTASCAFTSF
row,Sequence,binding signal
1,CAGTTTCCACCCTGGGTGGGGTGGGGCCCACCTGTCGGGGCGGAGTCACCTAGTGCAG,9940 fluorescence intensity (a.u.)
2,GCTGTCGTTGAATTTTTGTTTGTTTTCTTGGCGTGTTGCACGGAGTCACCTAGTGCAG,13300 fluorescence intensity (a.u.)
3,TAGTACAATGGGTGCCCTCAACGGAATAAACCGCTATACCCGGAGTCACCTAGTGCAG,37000 fluorescence intensity (a.u.)
4,TTTCCACCGTTTGGCGTTTGGGTAGGGTTGGGATGGGATGCGGAGTCACCTAGTGCAG,17200 fluorescence intensity (a.u.)
5,GTTGTATAGGTTGGTTTTTTATGTATGACGCCGTTGACTTCGGAGTCACCTAGTGCAG,17100 fluorescence intensity (a.u.)
6,GCGGTGGAGAGTGGTGGGAGGTTGGGGAGAAGGCGGCGGCCGGAGTCACCTAGTGCAG,14800 fluorescence intensity (a.u.)
7,GGTTTGGTGGCGGAAAAGGTGGAGGCCTAGGTGGTGGTGGCGGAGTCACCTAGTGCAG,8660 fluorescence intensity (a.u.)
8,GGGTTCTTGGCTACTGGGGCTGTCTCTCTATCTTTCTTGACGGAGTCACCTAGTGCAG,21600 fluorescence intensity (a.u.)
9,CTGGTTCGGGAATTTCTGGGTGTATAGGGAAATAATTTATCGGAGTCACCTAGTGCAG,8060 fluorescence intensity (a.u.)
10,GAAGGAGAAGGAGAGGGGAGGGGCTGACGGGTGGGGTCCACGGAGTCACCTAGTGCAG,14000 fluorescence intensity (a.u.)
11,GCAGGCGGAGGCGGAGGCGGAGGCGGAGGCGGCGGCGGCGCGGAGTCACCTAGTGCAG,8950 fluorescence intensity (a.u.)
12,GGCTCCAAATCATCTGCCTTCATTGTCAGGCTTCAGTAATCGGAGTCACCTAGTGCAG,10400 fluorescence intensity (a.u.)
13,TCCTCTCTCTCTCTCTCTCTCTCTCCTCCTTTGGAGTTGTCGGAGTCACCTAGTGCAG,10500 fluorescence intensity (a.u.)
14,GCTAGCTGGATTGGTGGGTGGGCGCGTCAAGAAGGGGATGCGGAGTCACCTAGTGCAG,9830 fluorescence intensity (a.u.)
15,CTTTCTTATTGACTATTTTATTATTTGAGGTCATTTAGGGCGGAGTCACCTAGTGCAG,9310 fluorescence intensity (a.u.)
16,AGGGGCGGAACTGGGTAGGCAGGGTGGGTTATATTTGAGCCGGAGTCACCTAGTGCAG,10500 fluorescence intensity (a.u.)
17,CACTAATTTTGCCTTTGTGCCTTTTACTATTGCGCATCACCGGAGTCACCTAGTGCAG,10200 fluorescence intensity (a.u.)
18,GATTTCTTTGTTGATTTTATTGGTTTTCTCCTAATCTTGCCGGAGTCACCTAGTGCAG,8820 fluorescence intensity (a.u.)
19,CACACGCTACCCCGACTCGTCGCCTTCGCCTTGCTCGTCTCGGAGTCACCTAGTGCAG,18000 fluorescence intensity (a.u.)
20,GACCCCTCCGACCGCTACGCCAACCACAACACCGTCTTCTCGGAGTCACCTAGTGCAG,9430 fluorescence intensity (a.u.)
21,CTACGATACACCGCTTGTTTCTGTTTTTCTTATCTAGGAACGGAGTCACCTAGTGCAG,9180 fluorescence intensity (a.u.)
22,TTTCTGTTTAACGTCAACCCGGCTGTTTTCGCCCGGTCAACGGAGTCACCTAGTGCAG,9040 fluorescence intensity (a.u.)
23,TGCTGCTGCTGTTGTTCGTGTATTGCTCCATCTGTGCACGCGGAGTCACCTAGTGCAG,9920 fluorescence intensity (a.u.)

row,Sequence,binding signal
1,CGCGCCGGGTGGCGTTGGTGTTGGCGCCGGGGAGGGTCAGCGGAGTCACCTAGTGCAG,9140 fluorescence intensity (a.u.)
2,CACACAGCATCGTTTGGATTAATCACCGAACCGATCGACCCGGAGTCACCTAGTGCAG,8400 fluorescence intensity (a.u.)
3,CCACCACCACCACGCCACGGCAGCCGCACCGCACCGCACCCGGAGTCACCTAGTGCAG,8390 fluorescence intensity (a.u.)
4,TCATTCCTATGTTTTTTCTGTGTTTTGCAATTCTCTGTTTCGGAGTCACCTAGTGCAG,14900 fluorescence intensity (a.u.)
5,ACTGTGGTTATCTTGCTATCTCTCCTACTCGCTCTGTCAACGGAGTCACCTAGTGCAG,16500 fluorescence intensity (a.u.)
6,GCAGTTTCAGTGTGTGTTTGGTTGCAAGTTGTTGCATCTGCGGAGTCACCTAGTGCAG,8410 fluorescence intensity (a.u.)
7,ATACTTCATCCGTTTCTAAATATTTGATGCCGTTGACTTTCGGAGTCACCTAGTGCAG,17600 fluorescence intensity (a.u.)
8,GCTCAGCTCTTCACTTCTGCTGCATTCACACCACCACACTCGGAGTCACCTAGTGCAG,9310 fluorescence intensity (a.u.)
9,GTGCTCTCTGCTGGCTGCGACGCCATATATGCCTTTCTTCCGGAGTCACCTAGTGCAG,8720 fluorescence intensity (a.u.)
10,TTAATGTATGACACTGTTGACTTTTTTTCCAACGTTTGACCGGAGTCACCTAGTGCAG,21900 fluorescence intensity (a.u.)
11,GCTGCCCCTTGTACTTACTTCTATCATCTTTCTTCCCACACGGAGTCACCTAGTGCAG,8880 fluorescence intensity (a.u.)
12,TTGTAAGTTAGGGACCTGTTGTATCTGATTTTTTGGTTGACGGAGTCACCTAGTGCAG,8210 fluorescence intensity (a.u.)
13,TCGCTGTGAGTGGAGGAGGAGGAGGAAGGGGAGGAGGATGCGGAGTCACCTAGTGCAG,8630 fluorescence intensity (a.u.)
14,CATCAGTTGGCGATTCCCGCTGTATCCTAGAATCTGCTGACGGAGTCACCTAGTGCAG,65000 fluorescence intensity (a.u.)
15,TTGCCTTGCCAGTCAGTGCTCGAGTTCGTCTCGCTCTCCGCGGAGTCACCTAGTGCAG,8730 fluorescence intensity (a.u.)
16,GTCCAGATACTAAGGTGTATGGTATTATCGGAAAACCTGTCGGAGTCACCTAGTGCAG,24300 fluorescence intensity (a.u.)
17,GGCGAGGGGAGAAGAGAAGAGGTGGGTGAGGTGGGGTTTCCGGAGTCACCTAGTGCAG,12800 fluorescence intensity (a.u.)
18,CTCTCGACCACTTCCATTCCTTCCCGGGCTCGCCGCGCCGCGGAGTCACCTAGTGCAG,9780 fluorescence intensity (a.u.)
19,ATTGATTGATTGGTTGGTTGGTTGGTTGGGTTGATCGATGCGGAGTCACCTAGTGCAG,20300 fluorescence intensity (a.u.)
20,TAATGTATGACGCCGTTGACTTTTTGATTAACGTTTGACCCGGAGTCACCTAGTGCAG,34800 fluorescence intensity (a.u.)
21,TATGATATGTGTGCCTCAGTTGTTGTGCTTGCTGATGTGTCGGAGTCACCTAGTGCAG,9730 fluorescence intensity (a.u.)
22,AGCCACCACAGCCATCGCCCGTTCTTCCCGCCGGCCTATCCGGAGTCACCTAGTGCAG,9990 fluorescence intensity (a.u.)
23,TGGATTTGGCGGCGGCGGCGGCTTCGAGGGGAGGGGCTCTCGGAGTCACCTAGTGCAG,15300 fluorescence intensity (a.u.)
